Experimental data reported in patent publication US20200172896, “EVOLUTION OF BIOACTIVE SEQUENCE-DEFINED SYNTHETIC POLYMERS USING DNA-TEMPLATED POLYMERIZATION” (President and Fellows of Harvard College, published 2020).

Biological target: PCSK9 (Homo sapiens, UniProt Q8NBP7;Q8NBP7 Q8NBP7:31-152,Q8NBP7:153-692)
Test: SPR; vs PCSK9-A5; salmon sperm DNA
Settings: tags: ACROBiosystems PC9-H5223; label: 5' dual biotin-iSp18; ssDNA; as PCSK9-A5 except codon 13 CAC unmodified [codon 13 CAC (nt 55-57) unmodified; other codons as PCSK9-A5 (including phenol at codon 9 TTT nt 43-45, cyclopentyl at codon 14 CTT nt 58-60)]

Sequence of PCSK9 (Q8NBP7 31-152, chain 1 of 2): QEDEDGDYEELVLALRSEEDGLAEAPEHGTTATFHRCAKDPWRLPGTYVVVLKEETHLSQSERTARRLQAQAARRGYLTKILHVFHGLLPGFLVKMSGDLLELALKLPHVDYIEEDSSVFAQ
Sequence of PCSK9 (Q8NBP7 153-692, chain 2 of 2): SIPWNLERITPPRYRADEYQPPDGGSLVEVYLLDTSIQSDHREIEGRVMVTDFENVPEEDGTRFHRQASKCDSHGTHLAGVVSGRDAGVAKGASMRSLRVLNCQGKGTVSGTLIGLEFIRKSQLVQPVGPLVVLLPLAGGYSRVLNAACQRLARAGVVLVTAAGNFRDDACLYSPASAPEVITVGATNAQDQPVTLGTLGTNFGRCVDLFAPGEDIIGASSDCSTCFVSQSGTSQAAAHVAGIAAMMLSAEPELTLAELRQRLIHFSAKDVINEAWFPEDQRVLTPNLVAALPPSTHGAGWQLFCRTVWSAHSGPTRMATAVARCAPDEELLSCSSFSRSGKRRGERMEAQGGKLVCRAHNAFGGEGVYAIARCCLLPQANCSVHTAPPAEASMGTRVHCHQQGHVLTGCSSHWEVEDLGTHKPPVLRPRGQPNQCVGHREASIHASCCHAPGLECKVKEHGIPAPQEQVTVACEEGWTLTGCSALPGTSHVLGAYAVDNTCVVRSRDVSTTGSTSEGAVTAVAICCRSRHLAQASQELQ

Sequence: CGAATCAGATTGGACCAGCCACGTTACTGATTCTTCTACCGTTTTTGCCCCCGGCACCTTCTGGAGTCCAGATGTAGGTAG
- binding signal: ~2 fold reduction in affinity
